Measurements as given in PubChem BioAssay AID1159580 (chemical genetic matrix, 2015).
“And” between values parts separate entries of the source, which are not always exact repeats. Identical values can stand only once. Screen size: about 5,500 compounds; about 2,000 (36%) were called active. Roughly 18% stayed inconclusive and do not appear here. Rule as the data show it: active = normalized growth mostly below about 0.91 (no sharp cut-off); inconclusive = no clear call, values can overlap the other calls; inactive = mostly above about 0.92. The list shows a part of the results.

Assay: chemical genetic growth profiling, strain panel (AID 1159580);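 also: tested at 20 µM; growth read once vehicle control cultures reached saturation at 30 °C; 1 = growth at the plate median or of vehicle wells; lower values mean less growth of the strain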
Conditions: S. cerevisiae deletion strains, growth OD

Measured: normalized growth

CCCCNc1cc(C(=O)O)cc(S(N)(=O)=O)c1Oc1ccccc1
inactive: locus YAL013W, strain DEP1, stronger effect = lower value 0.964 | locus YAL021C, strain ccr4, stronger effect = lower value 1.03 | locus YAL026C, strain drs2, stronger effect = lower value 1.01 | locus YAL030W, strain snc1, stronger effect = lower value 1.01 | locus YAL040C, strain CLN3, stronger effect = lower value 0.946 | locus YBL061C, strain skt5, stronger effect = lower value 0.992 | locus YBR009C, strain hhf1, stronger effect = lower value 0.997 | locus YBR021W, strain FUR4, stronger effect = lower value 0.985 | locus YBR023C, strain chs3, stronger effect = lower value 0.999 | locus YBR171W, strain sec66, stronger effect = lower value 0.998 | locus YBR229C, strain ROT2, stronger effect = lower value 0.987 | locus YBR231C, strain swc5, stronger effect = lower value 0.99 | locus YBR279W, strain paf1, stronger effect = lower value 1.01 | locus YCL011C, strain gbp2, stronger effect = lower value 1 | locus YCL016C, strain dcc1, stronger effect = lower value 0.993 | locus YCL029C, strain bik1, stronger effect = lower value 0.981 | locus YCL069W, strain vba3, stronger effect = lower value 1.01 | locus YCR088W, strain abp1, stronger effect = lower value 1.01 | locus YDL005C, strain med2, stronger effect = lower value 0.999 | locus YDL035C, strain GPR1, stronger effect = lower value 0.996 | locus YDL040C, strain nat1, stronger effect = lower value 0.999 | locus YDL074C, strain BRE1, stronger effect = lower value 1.03 | locus YDL101C, strain DUN1, stronger effect = lower value 0.992 | locus YDL134C, strain PPH21, stronger effect = lower value 0.965 | locus YDL185W, strain tfp1, stronger effect = lower value 0.98 | locus YDL192W, strain arf1, stronger effect = lower value 0.991 | locus YDR001C, strain nth1, stronger effect = lower value 1.01 | locus YDR069C, strain doa4, stronger effect = lower value 1.01 | locus YDR101C, strain arx1, stronger effect = lower value 0.992 | locus YDR137W, strain rgp1, stronger effect = lower value 1.01 | locus YDR150W, strain NUM1, stronger effect = lower value 0.975 | locus YDR159W, strain sac3, stronger effect = lower value 0.943 | locus YDR162C, strain NBP2, stronger effect = lower value 0.982 | locus YDR195W, strain ref2 0.983 | locus YDR297W, strain sur2, stronger effect = lower value 0.997 | locus YDR318W, strain mcm21, stronger effect = lower value 0.989 | locus YDR334W, strain swr1, stronger effect = lower value 1.02 | locus YDR335W, strain msn5, stronger effect = lower value 1.01 | locus YDR363W, strain ESC2, stronger effect = lower value 0.992 | locus YDR388W, stronger effect = lower value 0.975 | locus YDR392W, strain spt3, stronger effect = lower value 0.906 | locus YDR502C, strain sam2, stronger effect = lower value 1.01 | locus YEL003W, strain gim4, stronger effect = lower value 1.01 | locus YEL037C, strain rad23, stronger effect = lower value 1 | locus YEL061C, strain CIN8 (second series), stronger effect = lower value 1.03 | locus YEL061C, strain CIN8, stronger effect = lower value 0.994 | locus YER002W, strain NOP16, stronger effect = lower value 0.986 | locus YER015W, strain faa2, stronger effect = lower value 1.01 | locus YER016W, strain bim1, stronger effect = lower value 0.987 | locus YER110C, stronger effect = lower value 0.978 | locus YER111C, strain swi4, stronger effect = lower value 0.998 | locus YER155C, strain BEM2 (second series), stronger effect = lower value 0.974 | locus YER155C, strain BEM2, stronger effect = lower value 0.989 | locus YER167W, strain BCK2, stronger effect = lower value 0.98 | locus YFR010W, strain ubp6, stronger effect = lower value 1.01 | locus YGL078C, strain dbp3, stronger effect = lower value 0.97 | locus YGL086W, strain mad1, stronger effect = lower value 0.998 | locus YGL167C, strain pmr1, stronger effect = lower value 1 | locus YGL173C, strain kem1, stronger effect = lower value 0.983 | locus YGL227W, strain vid30, stronger effect = lower value 0.992 | locus YGL240W, strain doc1, stronger effect = lower value 0.996 | locus YGL248W, strain PDE1, stronger effect = lower value 1 | locus YGL253W, strain hxk2, stronger effect = lower value 1.04 | locus YGR078C, strain PAC10, stronger effect = lower value 0.98 | locus YGR135W, strain pre9, stronger effect = lower value 0.957 | locus YGR252W, strain gcn5, stronger effect = lower value 0.956 | locus YHR013C, strain ard1, stronger effect = lower value 0.972 | locus YHR027C, strain rpn1, stronger effect = lower value 1.01 | locus YHR030C, strain SLT2, stronger effect = lower value 0.983 and 1.03 | locus YHR079C, strain IRE1 (second series), stronger effect = lower value 0.99 | locus YHR079C, strain IRE1, stronger effect = lower value 1.07 | locus YHR094C, strain hxt1, stronger effect = lower value 0.97 | locus YHR129C, strain ARP1, stronger effect = lower value 0.99 | locus YHR142W, strain chs7, stronger effect = lower value 1.03 | locus YHR200W, strain rpn10, stronger effect = lower value 0.984 | locus YIL066C, strain RNR3, stronger effect = lower value 0.997 | locus YIL073C, strain SPO22, stronger effect = lower value 0.937 | locus YIL125W, strain kgd1, stronger effect = lower value 0.973 | locus YIR030C, strain dcg1, stronger effect = lower value 0.981 | locus YJL092W, strain hpr5, stronger effect = lower value 1.01 | locus YJL095W, strain BCK1 (second series), stronger effect = lower value 0.999 | locus YJL095W, strain BCK1, stronger effect = lower value 1.03 and 1.02 | locus YJL115W, strain asf1, stronger effect = lower value 1 | locus YJL129C, strain trk1, stronger effect = lower value 1.01 | locus YJL134W, strain LCB3, stronger effect = lower value 0.993 | locus YJL154C, strain vps35, stronger effect = lower value 1 | locus YJL164C, strain tpk1, stronger effect = lower value 1.01 | locus YJL166W, strain qcr8, stronger effect = lower value 1.01 | locus YJL168C, strain set2, stronger effect = lower value 0.982 | locus YJL187C, strain SWE1 (second series), stronger effect = lower value 1.01 | locus YJR043C, strain POL32, stronger effect = lower value 1 | locus YJR066W, strain TOR1, stronger effect = lower value 0.966 | locus YJR075W, strain HOC1, stronger effect = lower value 0.971
